SMILES strings stand for the structures. About 14,000 (4.5%) of roughly 310,000 compounds showed an effect of 50% or more. The effect is printed as a negative number. This is one part of a sample in which strong results are shown more often than they occur.

Consider 55 compounds from publication PMC4336329 (PLoS ONE, 2015).
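Also: peak tail current of the secondary pulse compared with the same well before compound.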

For this test, the target named is human ether-à-go-go-related gene (hERG) potassium channel (human, UniProt Q12809). The test is described as follows: primary screen, population patch clamp on CHO cells stably expressing hERG; higher = less effect of the substance.
human ether-à-go-go-related gene (hERG) potassium channel, sequence (Q12809 whole entry, looked up): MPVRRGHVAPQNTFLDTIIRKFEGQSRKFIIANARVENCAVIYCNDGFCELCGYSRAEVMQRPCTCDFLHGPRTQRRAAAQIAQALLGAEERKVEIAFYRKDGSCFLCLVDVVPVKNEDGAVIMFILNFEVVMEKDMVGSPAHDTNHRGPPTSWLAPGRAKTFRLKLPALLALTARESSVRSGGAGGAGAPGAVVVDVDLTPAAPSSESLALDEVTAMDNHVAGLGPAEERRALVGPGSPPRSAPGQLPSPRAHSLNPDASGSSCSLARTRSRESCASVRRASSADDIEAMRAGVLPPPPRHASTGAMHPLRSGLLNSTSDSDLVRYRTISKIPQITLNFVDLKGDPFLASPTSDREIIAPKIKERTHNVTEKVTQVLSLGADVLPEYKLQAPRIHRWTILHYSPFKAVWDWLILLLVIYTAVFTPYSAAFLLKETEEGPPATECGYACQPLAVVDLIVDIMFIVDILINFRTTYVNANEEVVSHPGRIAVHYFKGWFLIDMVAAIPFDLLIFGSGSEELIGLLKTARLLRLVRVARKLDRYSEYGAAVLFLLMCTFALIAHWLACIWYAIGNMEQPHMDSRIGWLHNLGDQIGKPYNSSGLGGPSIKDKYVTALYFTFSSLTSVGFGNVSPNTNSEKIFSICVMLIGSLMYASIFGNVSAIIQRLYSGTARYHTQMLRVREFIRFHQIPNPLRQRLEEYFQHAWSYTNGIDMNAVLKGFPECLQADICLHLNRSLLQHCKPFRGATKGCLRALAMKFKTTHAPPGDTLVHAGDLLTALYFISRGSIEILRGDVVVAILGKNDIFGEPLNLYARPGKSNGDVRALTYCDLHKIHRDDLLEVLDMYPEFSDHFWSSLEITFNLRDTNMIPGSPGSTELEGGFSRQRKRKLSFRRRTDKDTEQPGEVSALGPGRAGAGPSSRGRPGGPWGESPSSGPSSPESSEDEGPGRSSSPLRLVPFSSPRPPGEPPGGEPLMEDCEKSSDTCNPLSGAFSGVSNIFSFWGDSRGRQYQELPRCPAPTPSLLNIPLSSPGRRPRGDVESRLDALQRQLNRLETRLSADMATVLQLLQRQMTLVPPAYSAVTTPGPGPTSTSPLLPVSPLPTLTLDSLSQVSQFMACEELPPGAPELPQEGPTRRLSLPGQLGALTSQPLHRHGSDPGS
In the case of `Cc1ccc2c(CN3CCN(C(=O)c4ccco4)CC3)cc(=O)oc2c1C`, the “hERG current change (%, negative = inhibition) at 10uM” value is on record as -48.6%.
As for `CC(=O)N1CCN(C(=O)COc2ccccc2C(=O)Nc2ccccc2)CC1`, the figure is -53.2%; as for `Cc1ccc(S(=O)(=O)N2CCN(C(=O)c3cc(S(=O)(=O)N(C)C)ccc3N3CCCC3)CC2)cc1`, -11.1%.
As for `O=C1CC(NS(=O)(=O)c2cc(F)ccc2F)CN1c1ccc2c(c1)OCCO2` (stereo not shown), the “hERG current change (%, negative = inhibition) at 10uM” value came out at -4.13%.
Consider `Cl.c1ccc(SCCN2CCN(c3ccccc3)CC2)cc1`, for which the “hERG current change (%, negative = inhibition) at 10uM” value is -10.9%.
For `CN1CCN(NC(=O)c2cc(-c3ccccn3)nc3ccccc23)CC1` the value was 14%; for `COc1ccc(CNC(=O)C2CCN(C(=O)c3cccc(Cl)c3)CC2)cc1`, -44.9%.
As for `CC(=O)Nc1ccc(NC(=O)CSc2nnc(C)n2-c2ccccc2)cc1`, the figure is 26.1%; as for `CC1CCN(S(=O)(=O)c2ccc3[nH]c(=O)ccc3c2)CC1`, -5.5%; as for `COc1ccccc1Nc1c2c(nc3ccc(N)cc13)CCCC2`, -72.4%.
For `COc1ccc(C2=Nn3c(nnc3-c3cccnc3)SC2)cc1OC` the value was -61.8%; for `O=C(NCCN1CCOCC1)c1ccc(CS(=O)(=O)c2c(Cl)cccc2Cl)o1`, 0.302%; for `O=C(COc1ccc(Cl)cc1)Nc1cc2c3c(c1)CC(=O)N3CCC2`, -57.1%.
With `O=C(Nc1nccs1)c1cccc(S(=O)(=O)N2CCCC2)c1`, the “hERG current change (%, negative = inhibition) at 10uM” value is recorded as -6.01%.
For `CS(=O)(=O)N(CCc1ccccc1)CC(=O)NCc1ccco1` the value was -3.21%; for `CCn1c(=O)c(CCC(=O)N2CCN(c3ccccn3)CC2)c(C)c2c(C)nn(-c3ccccc3)c21`, -17.8%.
On to `CN1C=CC=C/C1=C1\SC(=S)N(C2CCCCC2)C1=O`, for which the “hERG current change (%, negative = inhibition) at 10uM” value is recorded as -52.3%.
As for `O=C(NCCc1nc2ccccc2[nH]1)c1ccc([N+](=O)[O-])cc1`, the figure is -56.8%; as for `COc1ccc(Nc2ncnc3c2c(C)c(C)n3CCCN(C)C)cc1`, -32.7%.
For `O=C(CSc1ccccc1)N(c1ccc(Br)cc1)c1nccs1` the value was 10.8%.
Consider `O=C(Nc1c2c(nc3ccccc13)CCCC2)c1ccccc1Br`, for which the “hERG current change (%, negative = inhibition) at 10uM” value is given as 4.09%.
For `COc1ccc(NC(=S)N(Cc2ccc(Cl)cc2)Cc2ccc(C(=O)O)cc2)cc1Cl`, the “hERG current change (%, negative = inhibition) at 10uM” value was -3.51%.
In the case of `O=C(Nc1ccc(Cl)cc1Cl)N1CCN(c2ncccn2)CC1`, the “hERG current change (%, negative = inhibition) at 10uM” value is recorded as -21.1%.
As for `O=C(O)c1ccccc1N/N=C/c1cc(Br)cc(Br)c1O`, the figure is 11.6%; as for `N#CC1=C(Nc2ccccc2)SC=C(c2ccc(Cl)c(Cl)c2)N=C1N1CCOCC1`, -50.9%.
In the case of `Br.CCOC(=O)CN1C2=NCCN2c2ccccc21`, the “hERG current change (%, negative = inhibition) at 10uM” value is 18.1%.
As for `CC12CCC(C(=O)Nc3ccc(Br)cn3)(OC1=O)C2(C)C` (stereo not shown), the figure is 7.13%; as for `C=CCNC(=O)N1CCc2[nH]c3ccc(F)cc3c2C1`, 6.56%; as for `[N-]=[N+]=NC(c1ccccc1)c1nc2ccccc2[nH]c1=O` (stereo not shown), -7.74%.
As for `CC(=O)Nc1ccc(Nc2ncnc3ccccc23)cc1`, the figure is 10.9%; as for `CC1CC(OC(=O)c2ccccc2)CC(C)N1C.Cl` (stereo not shown), -5.09%.
As to `Cn1c(=O)c2c(SCc3ccccn3)nc(C3CC3)nc2n(C)c1=O`, the “hERG current change (%, negative = inhibition) at 10uM” value came to 6.51%.
Consider `O=C(C[n+]1cc(-c2ccccc2)n2c1CCCCC2)c1ccc(Br)cc1.[Br-]`, for which the “hERG current change (%, negative = inhibition) at 10uM” value was -52.7%.
Turning to `Cc1c(C(=O)NCCSCc2ccco2)cccc1[N+](=O)[O-]`, the “hERG current change (%, negative = inhibition) at 10uM” value was -5.94%.
As for `CCOC(=O)COc1ccc(Oc2nc(C)cc(OC)n2)nn1`, the figure is -7.8%; as for `COc1nc(-c2ccc(Cl)cc2Cl)nc2ccccc12`, 6.59%; as for `CCOc1ccc(NC(=S)N(CCc2ccncc2)C(C)C)cc1`, -50.6%.
On to `O=S(=O)(c1cccs1)N1CCN(c2ccccc2Cl)CC1`, for which the “hERG current change (%, negative = inhibition) at 10uM” value is 9.51%.
As for `O=C(O)CSc1cc(C(=O)c2ccccc2O)cn2c(=O)c3c(-c4ccccc4)csc3nc12`, the figure is -1.71%; as for `O=C(c1ccco1)N1CCN(c2ncnc3scc(-c4cccs4)c23)CC1`, -63.9%.
On to `CCSc1sccc1C1C(C#N)=C(N)N(c2cccnc2)C2=C1C(=O)CCC2` (stereo not shown), for which the “hERG current change (%, negative = inhibition) at 10uM” value is -31.5%.
As for `CN(CC(=O)Nc1ccccc1Br)C(=O)CN1CCN(c2ccccc2Cl)CC1`, the figure is -29.6%; as for `C/C(=N\Nc1ccc(C)c(Cl)c1)c1ccncc1`, 24.8%.
As for `Cc1cccc(C(=O)N/C(=C\c2ccco2)C(=O)N2CCCC2)c1`, the figure is -18.6%.
As for `O=C(C1Cc2ccccc2CN1S(=O)(=O)c1ccc(F)cc1)N1CCCCC1` (stereo not shown), the figure is -13.2%.
With `CCNC(=S)N1CCN(Cc2ccccc2)CC1.O=C(O)C(=O)O`, the “hERG current change (%, negative = inhibition) at 10uM” value is listed as -59.9%.
For `COc1ccc2[nH]cc(C(=O)CN3CCCCC3)c2c1` the value was -8.72%; for `O=c1c2ccccc2nc2n1C(CBr)CS2` (stereo not shown), 15.6%.
As for `C/C=C(\C)C(=O)NCCN1C2=NC[C@H](C)N2C[C@@H]1Cc1ccc(OC)cc1`, the figure is -4.7%; as for `O=C(c1ccc([N+](=O)[O-])cc1)N1CCC(n2nnc3cc(F)ccc32)CC1`, -71.9%; as for `Cc1ccc(N2C(=O)C(CN3CCCCC3)C2c2ccccc2)cc1` (stereo not shown), -62.6%.
As for `O=C(Nc1c2c(nc3ccccc13)CCCC2)c1ccccc1Cl`, the figure is 17.2%; as for `c1ccc(-c2ccc(-c3ccccn3)s2)nc1`, -8.87%; as for `C[C@@H](C(=O)NCc1ccccc1)[C@H]1C[C@]1(C)[C@H](NC(=O)OCc1ccccc1)c1ccccc1`, -21.3%.
As for `Nc1c(NCCc2ccccc2)c2ccccc2oc1=O`, the “hERG current change (%, negative = inhibition) at 10uM” value is given as -11.9%.
